A short description of assay [1]: ATG_CRE_CIS: Attagene CIS-FACTORIAL HepG2 Assay for human cAMP Responsive Element (CRE) binding protein 3 (AID 2282926). The settings on record: HepG2 CRE cis-reporter, Attagene multiplexed mRNA; actives raise or lower the signal. The method in brief: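 HepG2 cells transiently transfected with a multiplexed reporter library (CRE-driven unit among them) were dosed for 24 h. Reporter mRNA was quantified by RT-PCR, fluorescent labelling, HpaI digestion and capillary electrophoresis, with bidirectional fitting against DMSO baseline.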

Assay [2] can be described thus: ATG_CMV_CIS: Attagene CIS-FACTORIAL HepG2 Assay for human CMV (Internal Marker) (AID 2282928).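 Also: endpoint acts as a background internal control marker rather than a target.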 Particulars: HepG2 CMV promoter reporter, transcription factor profiling; actives raise or lower the signal. The method, boiled down: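 HepG2 cells transiently transfected with multiple cis-regulated reporter units; 24 h compound exposure. Reporter mRNA quantified by RT-PCR, 6-FAM primer-extension labeling, HpaI digestion and capillary electrophoresis; bidirectional fitting against DMSO baseline.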

The target in assay [3] is Aryl hydrocarbon receptor (Homo sapiens) (UniProt P35869). The assay is described as follows: ATG_Ahr_CIS: Attagene CIS-FACTORIAL HepG2 Assay for human Aryl Hydrocarbon Receptor (Ahr) (AID 2282930). The settings on record: HepG2 AhR cis-factorial reporter transcription; actives raise or lower the signal. The method in brief: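 HepG2 cells transiently transfected with cis-element-driven multiplexed reporter transcription units; endogenous transcription factor activity measured as reporter mRNA 24 h after dosing. RT-PCR, 6-FAM labelling, HpaI digestion, capillary electrophoresis; bidirectional fitting versus DMSO baseline.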
Chain of Aryl hydrocarbon receptor (Homo sapiens) (P35869 whole entry, looked up): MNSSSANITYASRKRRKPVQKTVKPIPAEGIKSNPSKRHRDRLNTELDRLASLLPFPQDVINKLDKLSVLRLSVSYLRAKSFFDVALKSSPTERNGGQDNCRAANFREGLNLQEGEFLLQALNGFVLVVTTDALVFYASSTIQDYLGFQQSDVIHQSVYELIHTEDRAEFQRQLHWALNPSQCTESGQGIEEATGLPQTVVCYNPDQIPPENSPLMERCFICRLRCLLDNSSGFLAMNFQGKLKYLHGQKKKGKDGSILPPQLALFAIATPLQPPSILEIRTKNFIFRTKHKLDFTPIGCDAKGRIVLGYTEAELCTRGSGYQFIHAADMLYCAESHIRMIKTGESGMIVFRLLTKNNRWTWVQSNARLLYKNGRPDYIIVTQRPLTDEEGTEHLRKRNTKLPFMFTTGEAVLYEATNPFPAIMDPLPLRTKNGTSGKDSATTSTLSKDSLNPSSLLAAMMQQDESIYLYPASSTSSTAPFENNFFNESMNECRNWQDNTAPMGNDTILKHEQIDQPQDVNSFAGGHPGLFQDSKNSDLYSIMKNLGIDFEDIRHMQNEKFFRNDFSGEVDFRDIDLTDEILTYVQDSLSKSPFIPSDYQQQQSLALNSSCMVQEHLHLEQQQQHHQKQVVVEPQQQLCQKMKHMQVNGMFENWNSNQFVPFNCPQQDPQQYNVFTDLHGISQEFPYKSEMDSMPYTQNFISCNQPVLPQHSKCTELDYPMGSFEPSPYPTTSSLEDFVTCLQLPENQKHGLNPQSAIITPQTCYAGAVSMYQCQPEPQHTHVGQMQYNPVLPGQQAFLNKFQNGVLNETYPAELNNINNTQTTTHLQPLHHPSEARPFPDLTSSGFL

A short description of assay [4]: ATG_AP_1_CIS: Attagene CIS-FACTORIAL HepG2 Assay for human Activator Protein 1 (AP-1) (AID 2282931). Particulars: HepG2 Attagene cis-factorial AP-1 reporter mRNA; actives raise or lower the signal. The method in brief: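 HepG2, transient cis-reporter transfection; 24 h; readout RT-PCR/CE fluorescence; DMSO baseline, gain and loss fitted.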
Assay [5] can be described thus: ATG_BRE_CIS: Attagene CIS-FACTORIAL HepG2 Assay for human Bone Morphogenetic Protein (BMP) Response Element (BRE) (AID 2282933). The settings on record: HepG2 BMP response element reporter, Attagene transcription factor profiling; actives raise or lower the signal. The method in brief:
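Multiplexed cis-reporter assay, HepG2, 24 h exposure. mRNA from reporter units quantified via RT-PCR/CE; DMSO baseline; bidirectional curve fit.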

Assay [6] in a line: ATG_FoxO_CIS: Attagene CIS-FACTORIAL HepG2 Assay for human Forkhead box O (FoxO) (AID 2282943). The settings on record: HepG2 Attagene cis-reporter, FoxO element, mRNA; actives raise or lower the signal. The method in brief: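 HepG2 cells transiently transfected with cis-promoter-driven multiple reporter transcription units; 24 h after chemical dosing, reporter mRNA quantified by RT-PCR, fluorescent primer extension, HpaI digestion and capillary electrophoresis. Bidirectional fitting versus DMSO baseline.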

Assay [7] can be described thus: ATG_GATA_CIS: Attagene CIS-FACTORIAL HepG2 Assay for human GATA Binding Protein (AID 2282944). The settings on record: HepG2 GATA cis-element reporter, Attagene multiplex mRNA; actives raise or lower the signal. The method in brief:
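After transfecting HepG2 cells with multiple cis-regulated reporter units, chemicals are dosed for 24 h; isolated RNA undergoes RT-PCR and fluorescent labeling before capillary electrophoresis, with activity expressed against DMSO.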

The target of assay [8] is Hypoxia-inducible factor 1-alpha (Homo sapiens) (UniProt Q16665). The assay can be described thus: ATG_HIF1a_CIS: Attagene CIS-FACTORIAL HepG2 Assay for human Hypoxia Inducible Factor 1 (HIF1A) (AID 2282951). Particulars: HepG2 Attagene cis-factorial HIF1a reporter transcription; actives raise or lower the signal. The method, boiled down: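 After 24 h chemical exposure of reporter-transfected HepG2 cells, reporter cDNA was PCR-amplified, labelled by 6-FAM primer extension (2 min 95 C, 20 s 68 C, 10 min 72 C), HpaI-cut (2 h, 37 C) and analysed by CE.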
Chain of Hypoxia-inducible factor 1-alpha (Homo sapiens) (Q16665 whole entry, looked up): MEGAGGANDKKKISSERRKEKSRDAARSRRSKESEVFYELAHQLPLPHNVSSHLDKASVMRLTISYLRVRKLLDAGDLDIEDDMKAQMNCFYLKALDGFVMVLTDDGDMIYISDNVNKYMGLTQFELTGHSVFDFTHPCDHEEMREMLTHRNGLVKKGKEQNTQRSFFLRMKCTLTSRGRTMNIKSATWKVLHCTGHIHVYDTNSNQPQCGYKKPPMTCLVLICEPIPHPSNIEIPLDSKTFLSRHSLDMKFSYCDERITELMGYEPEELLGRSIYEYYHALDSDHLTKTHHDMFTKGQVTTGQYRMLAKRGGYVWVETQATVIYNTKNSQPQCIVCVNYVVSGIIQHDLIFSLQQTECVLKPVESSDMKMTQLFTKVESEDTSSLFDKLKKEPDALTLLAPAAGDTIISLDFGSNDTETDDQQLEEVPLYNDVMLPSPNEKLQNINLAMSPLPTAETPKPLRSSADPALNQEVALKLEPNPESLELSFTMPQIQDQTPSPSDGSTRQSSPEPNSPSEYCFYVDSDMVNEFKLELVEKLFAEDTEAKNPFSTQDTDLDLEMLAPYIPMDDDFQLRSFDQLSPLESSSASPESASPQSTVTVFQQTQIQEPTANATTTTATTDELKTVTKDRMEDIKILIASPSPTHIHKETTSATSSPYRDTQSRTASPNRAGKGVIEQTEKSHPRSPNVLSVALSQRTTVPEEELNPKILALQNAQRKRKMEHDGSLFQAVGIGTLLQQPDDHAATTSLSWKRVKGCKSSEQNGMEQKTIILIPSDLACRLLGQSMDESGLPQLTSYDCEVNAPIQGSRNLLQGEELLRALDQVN

For assay [9], the target named is Hepatocyte nuclear factor 6 (Homo sapiens) (UniProt Q9UBC0). The assay is described as follows: ATG_HNF6_CIS: Attagene CIS-FACTORIAL HepG2 Assay for human Hepatocyte Nuclear Factor 6 (HNF6) (AID 2282952). The settings on record: HepG2 Attagene cis-factorial HNF6 reporter transcription; actives raise or lower the signal. The method, boiled down: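 HepG2 cells transiently transfected with cis-element-driven multiple reporter transcription units, dosed 24 h; reporter mRNA quantified by RT-PCR, FAM primer extension, HpaI digestion and capillary electrophoresis; bidirectional fit versus DMSO baseline.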
Chain of Hepatocyte nuclear factor 6 (Homo sapiens) (Q9UBC0 whole entry, looked up): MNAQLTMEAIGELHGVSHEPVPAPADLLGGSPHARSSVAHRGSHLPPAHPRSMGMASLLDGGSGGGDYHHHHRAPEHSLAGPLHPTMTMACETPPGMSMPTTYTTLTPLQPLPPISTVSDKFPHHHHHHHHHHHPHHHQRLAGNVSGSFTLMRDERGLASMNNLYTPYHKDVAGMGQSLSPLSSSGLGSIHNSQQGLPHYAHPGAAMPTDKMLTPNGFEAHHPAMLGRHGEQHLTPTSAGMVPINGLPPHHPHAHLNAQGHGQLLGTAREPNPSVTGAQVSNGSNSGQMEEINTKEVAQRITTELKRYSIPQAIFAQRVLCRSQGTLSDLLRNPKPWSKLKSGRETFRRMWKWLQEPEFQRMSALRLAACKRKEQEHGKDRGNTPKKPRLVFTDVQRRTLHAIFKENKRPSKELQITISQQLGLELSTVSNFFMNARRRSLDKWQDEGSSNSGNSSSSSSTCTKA

Assay [10] concerns the target Heat shock factor protein 1 (Homo sapiens) (UniProt Q00613). The assay can be described thus: ATG_HSE_CIS: Attagene CIS-FACTORIAL HepG2 Assay for human Heat Shock Transcription Factor 1 (HSE) (AID 2282953). The settings on record: HepG2 HSE cis-reporter, Attagene RNA transcription; actives raise or lower the signal. The method in brief:
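Endogenous transcription factor activity captured via cis-promoter reporter units transfected into HepG2; treatment lasted 24 h. Fluorescence intensity of reporter fragments analysed with bidirectional curve fitting, DMSO baseline.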

Assay [11] addresses Paired box protein Pax-6 (Homo sapiens) (UniProt P26367). The assay can be described thus: ATG_Pax6_CIS: Attagene CIS-FACTORIAL HepG2 Assay for human Paired Box 6 (PAX6) (AID 2282956). Particulars: HepG2 CIS-FACTORIAL PAX6 reporter transcription, RNA readout; actives raise or lower the signal. The method in brief: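 HepG2 cells transiently transfected with multiplexed cis-promoter reporter units (endogenous TF activity) were dosed for 24 h. Reporter mRNA was quantified by RT-PCR, 6-FAM labeling, HpaI digestion and capillary electrophoresis; bidirectional fitting versus DMSO baseline.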

Assay [12] is described as follows: ATG_NF_kB_CIS: Attagene CIS-FACTORIAL HepG2 Assay for human Nuclear Factor Kappa B (NF-kB) (AID 2282991). Particulars: HepG2 Attagene cis-factorial NF-kB reporter mRNA; actives raise or lower the signal. The method in brief: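 Fluorescence of labelled RT-PCR products separated by capillary electrophoresis gives reporter mRNA levels from transfected HepG2 cells exposed 24 h; values are fitted in both directions relative to DMSO.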

Assay [13] is described as follows: ATG_NRF2_ARE_CIS: Attagene CIS-FACTORIAL HepG2 Assay for human Nuclear Factor Erythroid 2 Related Factor 2 (NFR2) response to Antioxidant Response Elements (ARE) (AID 2282992). Particulars: HepG2 Attagene ARE/NRF2 reporter, transcription factor activity; actives raise or lower the signal. The method in brief:
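HepG2 cells transiently transfected with multiplexed cis-regulated reporter transcription units measure endogenous transcription factor activity. Reporter mRNA at 24 h is quantified by RT-PCR, fluorescent labelling and capillary electrophoresis, with bidirectional fitting relative to DMSO.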

Assay [14] concerns the target Cellular tumor antigen p53 (Homo sapiens) (UniProt P04637). The assay can be described thus: ATG_p53_CIS: Attagene CIS-FACTORIAL HepG2 Assay for human p53 Transcription Factor (AID 2282994). The settings on record: HepG2 p53 cis-element reporter, Attagene mRNA; actives raise or lower the signal. The method in brief:
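HepG2 cells transiently transfected with multiplexed cis-regulated reporter transcription units read endogenous TF activity. After 24 h compound exposure, reporter mRNA was quantified by RT-PCR, fluorescent labelling, HpaI digestion and capillary electrophoresis; bidirectional fits versus DMSO baseline.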

Assay [15] in a line: ATG_XTT_Cytotoxicity: Cytotoxicity Assessment in the Attagene TRANS-FACTORIAL HepG2 Assay (AID 2283584; active = hit-call score of the fitted dose curve at least 0.9, where 1 is the maximum). The method in brief:
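HepG2 human liver cells, transiently transfected with multiple GAL4-UAS reporter units, were dosed and read at 24 h by XTT as cell number. Loss of signal was fitted relative to DMSO negative control baseline.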

Assay [16] can be described thus: ATG_Ets_CIS: Attagene CIS-FACTORIAL HepG2 Assay for human Erythroblast Transformation Specific (ETS) (AID 2282941). Particulars: HepG2 ETS cis-reporter transcription, actives raise or lower the signal. The method in brief: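 HepG2 cells transiently transfected with cis-promoter reporter transcription units were dosed for 24 h; reporter mRNA was measured by RT-PCR, 6-FAM primer extension, HpaI digestion and capillary electrophoresis, with bidirectional fitting against DMSO baseline.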

The nature of assay [17]: ATG_MRE_CIS: Attagene CIS-FACTORIAL HepG2 Assay for human Metal Responsive Element (MRE) (AID 2282954). Particulars: HepG2 MRE cis-reporter transcription, Attagene multiplex; actives raise or lower the signal. The method in brief:
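HepG2 cells transiently transfected with multiple cis-element reporter units measure endogenous MTF1-driven transcription. After 24 h compound exposure, reporter mRNA is quantified by RT-PCR with 6-FAM labelling, HpaI digestion and capillary electrophoresis; bidirectional fits versus DMSO.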

Assay [18] can be described thus: ATG_SREBP_CIS: Attagene CIS-FACTORIAL HepG2 Assay for human Sterol Regulatory Element Binding (SREBP) (AID 2282962). Particulars: HepG2 Attagene cis-factorial SREBP reporter, mRNA; actives raise or lower the signal. The method, boiled down:
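HepG2 cells transiently transfected with multiplexed cis-element reporter units report endogenous transcription factor activity. After 24 h of chemical exposure, reporter mRNA was quantified by RT-PCR, 6-FAM labelling, HpaI digestion and capillary electrophoresis; bidirectional fits used DMSO as baseline.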

Assay [19] in a line: ATG_VDRE_CIS: Attagene CIS-FACTORIAL HepG2 Assay for human Vitamin D Receptor Element (VDRE) (AID 2282968). The settings on record: HepG2 VDRE cis-reporter transcription, actives raise or lower the signal. The method, boiled down:
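HepG2 cells transiently transfected with cis-element reporter units, dosed 24 h; reporter mRNA measured by RT-PCR, 6-FAM labeling, HpaI digestion and capillary electrophoresis. Activity fitted bidirectionally against DMSO baseline.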

In assay [20] the target is Hepatocyte nuclear factor 3-beta (Homo sapiens) (UniProt Q9Y261). The assay can be described thus: ATG_FoxA2_CIS: Attagene CIS-FACTORIAL HepG2 Assay for human Forkhead box A2 (FOXA2) (AID 2282942). Particulars: HepG2 cis-reporter transcription factor activity, 24 h; actives raise or lower the signal. The method, boiled down: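 24 h dosing of HepG2 bearing cis-reporter constructs; mRNA readout by RT-PCR/CE fluorescence; bidirectional fit, DMSO baseline.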
Chain of Hepatocyte nuclear factor 3-beta (Homo sapiens) (Q9Y261 whole entry, looked up): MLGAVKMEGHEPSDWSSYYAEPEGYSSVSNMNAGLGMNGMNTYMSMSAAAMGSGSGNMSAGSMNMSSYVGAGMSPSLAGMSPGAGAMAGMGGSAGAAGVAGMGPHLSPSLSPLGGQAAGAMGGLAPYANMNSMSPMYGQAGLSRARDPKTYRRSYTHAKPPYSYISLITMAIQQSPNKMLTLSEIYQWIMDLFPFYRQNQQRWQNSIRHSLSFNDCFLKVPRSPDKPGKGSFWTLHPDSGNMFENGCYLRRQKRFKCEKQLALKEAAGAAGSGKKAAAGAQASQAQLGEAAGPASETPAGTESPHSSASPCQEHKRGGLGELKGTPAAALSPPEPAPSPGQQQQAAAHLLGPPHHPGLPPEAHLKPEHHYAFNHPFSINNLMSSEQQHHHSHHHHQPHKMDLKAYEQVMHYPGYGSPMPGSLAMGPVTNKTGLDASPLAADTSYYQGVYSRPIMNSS

The structures appear in SMILES notation. Inconclusive results are not listed. Active and inactive are the calls of the source. The calls were made as follows, unless noted: active = hit-call score of the fitted dose curve at least 0.9, where 1 is the maximum; inactive = score below 0.9.

Chain of Cellular tumor antigen p53 (Homo sapiens) (P04637 whole entry, looked up): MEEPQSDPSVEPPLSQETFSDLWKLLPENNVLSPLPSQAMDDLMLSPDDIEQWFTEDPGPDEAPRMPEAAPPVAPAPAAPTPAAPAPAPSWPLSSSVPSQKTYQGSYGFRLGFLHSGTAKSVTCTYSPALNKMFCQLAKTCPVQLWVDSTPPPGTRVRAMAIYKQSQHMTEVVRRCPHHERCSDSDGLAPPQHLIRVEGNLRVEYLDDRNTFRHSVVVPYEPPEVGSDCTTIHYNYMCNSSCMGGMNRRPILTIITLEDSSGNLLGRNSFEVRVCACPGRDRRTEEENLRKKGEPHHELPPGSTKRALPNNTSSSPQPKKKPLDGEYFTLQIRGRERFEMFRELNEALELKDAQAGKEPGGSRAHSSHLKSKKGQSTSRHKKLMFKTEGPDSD
Chain of Paired box protein Pax-6 (Homo sapiens) (P26367 whole entry, looked up): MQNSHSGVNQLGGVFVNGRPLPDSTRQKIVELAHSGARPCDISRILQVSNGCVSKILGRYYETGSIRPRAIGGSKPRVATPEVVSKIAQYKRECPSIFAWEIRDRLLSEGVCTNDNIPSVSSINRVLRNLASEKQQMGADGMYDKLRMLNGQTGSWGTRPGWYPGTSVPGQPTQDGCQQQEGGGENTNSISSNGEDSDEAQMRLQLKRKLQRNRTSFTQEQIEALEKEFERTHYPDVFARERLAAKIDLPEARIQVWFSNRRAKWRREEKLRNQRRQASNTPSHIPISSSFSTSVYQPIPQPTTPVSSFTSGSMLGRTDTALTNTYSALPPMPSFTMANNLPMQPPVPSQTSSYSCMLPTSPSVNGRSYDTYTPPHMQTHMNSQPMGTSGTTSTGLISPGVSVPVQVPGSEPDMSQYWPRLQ
Chain of Heat shock factor protein 1 (Homo sapiens) (Q00613 whole entry, looked up, the tested form may be a part): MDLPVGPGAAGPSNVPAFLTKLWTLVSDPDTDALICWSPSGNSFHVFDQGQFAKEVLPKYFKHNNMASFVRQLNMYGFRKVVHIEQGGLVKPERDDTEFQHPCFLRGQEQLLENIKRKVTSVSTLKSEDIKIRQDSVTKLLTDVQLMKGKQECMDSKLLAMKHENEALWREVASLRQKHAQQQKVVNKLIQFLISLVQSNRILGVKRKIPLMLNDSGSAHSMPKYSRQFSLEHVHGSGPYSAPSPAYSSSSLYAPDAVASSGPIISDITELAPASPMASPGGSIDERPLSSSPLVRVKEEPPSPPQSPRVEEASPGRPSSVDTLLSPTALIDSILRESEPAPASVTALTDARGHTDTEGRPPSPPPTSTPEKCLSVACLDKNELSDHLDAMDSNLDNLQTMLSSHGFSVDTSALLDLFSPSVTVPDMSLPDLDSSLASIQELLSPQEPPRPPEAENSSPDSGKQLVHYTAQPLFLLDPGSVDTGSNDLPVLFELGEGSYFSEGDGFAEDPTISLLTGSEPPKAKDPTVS

As for `O=C(CCN1CC1)OCC(CO)(COC(=O)CCN1CC1)COC(=O)CCN1CC1`, the result in assay [1], in assay [2], in [3], in [4], in assay [5] and in [6] was inactive. The call in assay [7], in [8], in assay [9], in assay [10], in assay [11] and in assay [12] was inactive. Also, the call in assay [13], in [14] and in [15] was inactive.
For `O=C(CCl)c1ccccc1`, the AC50 (in general, the concentration giving half of the maximal activity seen) in assay [1] is 8.31 µM (active); in assay [4], 59.3 µM (active); in assay [13], 8.04 µM (active); in assay [14] it was 58.6 µM (active). Further, the compound was called inactive in [2], in assay [3], in [5], in [16], in assay [8] and in [9]. For the same compound, the outcome in [10], in [17], in [11], in assay [18], in assay [19] and in [12] was inactive. Further, in assay [15], the result was inactive.
Take `C=CC(=O)OCCCCOC(=O)C=C`: the call in [1], in [3], in assay [5], in [20], in assay [7] and in assay [9] was inactive. For the same compound, the compound was classed as inactive in assay [10] and in assay [15]. Moreover, the AC50 was 74 µM (active) in assay [2]; 186 µM (active) in [4]; 77.3 µM (active) in [16]; 63.6 µM (active) in assay [8]; 52.4 µM (active) in assay [11]; 80.9 µM (active) in [18]. Further, the AC50 in [19] was 33.5 µM (active); in assay [12] it was 35.3 µM (active); in assay [13] it was 24.6 µM (active); in [14] it was 163 µM (active).
For the compound `Clc1ccc(-c2ccccc2)cc1`, the call in assay [1], in assay [3], in assay [5], in assay [16], in assay [20] and in assay [8] was inactive. The result in assay [9], in assay [10], in [19], in assay [12] and in assay [14] was inactive. Moreover, the figures for the AC50 in assay [2], in assay [4] and in [13] were 139 µM (active), 170 µM (active) and 149 µM (active), respectively.

Source of the values: PubChem BioAssay (EPA / NIEHS).
